Screens from PubChem BioAssay.
A3A deaminase: inhibitors of human APOBEC3A DNA deaminase. P31941. recombinant A3A, FAM/TAMRA ssDNA deamination fluorescence. inhibition, % at 20 µM. 0.41% of 330,000 active;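 active = at least 40% inhibition at 20 µM here, with at most 30% in a related deaminase screen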
Target sequence (P31941 whole entry, looked up): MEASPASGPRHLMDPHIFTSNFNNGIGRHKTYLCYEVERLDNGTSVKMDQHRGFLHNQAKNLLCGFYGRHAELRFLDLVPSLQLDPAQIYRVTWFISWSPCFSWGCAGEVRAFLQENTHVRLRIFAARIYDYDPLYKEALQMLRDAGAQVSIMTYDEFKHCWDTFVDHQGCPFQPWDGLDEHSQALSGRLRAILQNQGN
Fh CTSL1 inh: counter-screen for PFM18AAP inhibitors: inhibitors of F. hepatica cathepsin L1; inhibition, % at 5.96 µM; recombinant F. hepatica cathepsin L1, Z-Leu-Arg-MCA fluorescence; AID 1906; 0.49% of 300,000 active;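 active = inhibition above the mean of all tested compounds plus 3 SD, set per screening campaign, cut at about 17% in these data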
NALP1 yeast inh: inhibitors of NALP1 inflammasome in yeast; S. cerevisiae NALP1/ASC/caspase-1 growth, X-gal OD620, 72 h; inhibition, % at 10 µM; 0.61% of 280,000 active; AID 2071; in the data active = inhibition mostly above about 24%, no sharp cut-off; inactive = mostly below about 32%
APOBEC3G inh: blocks human APOBEC3G single-stranded DNA deamination. AID 493012. 0.28% of 330,000 active. inhibition, % at 20 µM. recombinant A3G, ssDNA deamination FAM/TAMRA fluorescence;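 active = inhibition of at least 40% at 20 µM, with no more than 30% in the related APOBEC3A deaminase screen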
Target sequence (Q9HC16 whole entry, looked up): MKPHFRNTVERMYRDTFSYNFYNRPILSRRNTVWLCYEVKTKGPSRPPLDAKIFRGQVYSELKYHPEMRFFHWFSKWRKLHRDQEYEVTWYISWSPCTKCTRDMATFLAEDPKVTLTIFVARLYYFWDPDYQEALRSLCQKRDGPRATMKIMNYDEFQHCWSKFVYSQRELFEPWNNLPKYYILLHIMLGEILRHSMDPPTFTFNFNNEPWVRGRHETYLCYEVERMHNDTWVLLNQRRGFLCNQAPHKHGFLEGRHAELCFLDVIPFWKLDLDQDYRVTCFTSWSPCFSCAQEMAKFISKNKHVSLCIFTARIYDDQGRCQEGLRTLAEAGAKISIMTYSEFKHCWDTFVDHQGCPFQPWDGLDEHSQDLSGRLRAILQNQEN
HGIII-sPLA2 inh: Blocks human group III sPLA2 activity; inhibition, % at 12.2 µM; Q9NZ20; 0.56% of 370,000 active; AID 743126; QFRET BODIPY PC-A2 liposome hydrolysis, fluorescence;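 active = inhibition above mean plus 3 SD of compounds lying within the high and low control bounds, cut at about 19% in these data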
Of the large screens only hits and unclear results are named; the others gave an inactive call; ! = not confirmed by another sample. The list is not random: actives were taken first. Their share in the collection is about 2%.

CCc1cc2c(NCC(=O)O)ncnc2s1	NALP1 yeast inh 39
CCN=C1NN=C(c2ccc(C)cc2)CS1	none
O=S(=O)(NCCOc1ccccc1)c1ccc2ccccc2c1	none
C[C@H](NC(=O)c1ccccc1Cl)C(=O)OC(C(=O)Nc1cc(C(F)(F)F)ccc1Cl)c1ccccc1 (stereo not given in full)	NALP1 yeast inh 35
C=CC[C@H]1c2ccccc2[C@H]2N3N=Cc4ccccc4[C@H]3[C@H](CCc3ccccc3)C(=O)N2N1C(=O)c1ccccc1	none (no result: A3A deaminase, Fh CTSL1 inh, NALP1 yeast inh, APOBEC3G inh)
COc1ccc(C(=O)COC(=O)CNC(=O)C2CCCCC2)c(OC)c1	Fh CTSL1 inh 35
O=C(O)Cc1sc(N/N=C\c2ccccc2)nc1-c1ccccc1	HGIII-sPLA2 inh 23
CCN1CCn2c3c(c4cc(Cl)ccc42)CCCC31 (stereo not given)	none
Cc1cccc(N2CCN(C(=O)Cn3sc4nc(C)cc(C)c4c3=O)CC2C)c1 (stereo not given)	APOBEC3G inh 53.1 (no result: HGIII-sPLA2 inh)
COc1ccc(Oc2nc3ccccc3n3cccc23)cc1	none
COc1ccc(-c2nc(N)ncc2-c2csc(C)n2)c(O)c1	none
O=S(=O)(c1ccc2c(c1)OCCO2)N1CCC(O)(c2ccc(Cl)cc2)CC1	NALP1 yeast inh 35.2
COc1cccc(-c2cc(C(=O)NCc3ccco3)no2)c1	NALP1 yeast inh 29.2
O=C(COC(=O)c1ccc2c(c1)C(=O)N(Cc1ccncc1)C2=O)Nc1cccc2ccccc12	Fh CTSL1 inh 19
O=C(CCl)Nc1ccccc1C(=O)Nc1ccc2c(c1)OCO2	Fh CTSL1 inh 20.6
Fc1ccc(-c2csc(N3CCC(c4ccccc4)C3)n2)cc1 (stereo not given)	NALP1 yeast inh 31.6
Cc1ccc(CNCC(O)(c2ccccc2)c2ccc(Cl)cc2)cc1 (stereo not given)	none (no result: A3A deaminase, Fh CTSL1 inh, APOBEC3G inh)
Cc1cc(C(=O)NC2CCCC2)c2ccccc2n1	none
Cc1cccc(NS(=O)(=O)c2cc3c(cc2C)N(C)CCO3)c1	Fh CTSL1 inh 65
CC(Sc1ccc(Br)cc1)C(N)=O (stereo not given)	A3A deaminase 102
C/C(=C\C=C\c1ccccc1)C(=O)c1c(C)cc(C)[nH]c1=O	Fh CTSL1 inh 22
Cc1c(C)n(Cc2ccc(-c3ccccc3C(=O)O)cc2)c2ccc(C(=O)N[C@@H](C)c3ccc([N+](=O)[O-])cc3)cc12	none (no result: A3A deaminase, Fh CTSL1 inh, NALP1 yeast inh, APOBEC3G inh)
CC1=C(C)/C(=N/OC(=O)c2cccc([N+](=O)[O-])c2)C=CC1=O	Fh CTSL1 inh 17 (no result: HGIII-sPLA2 inh)
Cc1ccc(CSCC(=O)NCc2ccc(F)cc2)cc1	none
CCn1cnc2c(cnn2-c2ccccc2)c1=O	NALP1 yeast inh 35.8
OC(CNCCc1ccc(C(F)(F)F)cc1)COc1cccc2ccccc12 (stereo not given)	NALP1 yeast inh 102.8
Cc1cc(NC(=O)CSCc2nc(-c3cccc(F)c3)oc2C)no1	NALP1 yeast inh 40
Cn1cccc1C(=O)N1CCN(S(=O)(=O)c2ccc(F)cc2)CC1	none (no result: A3A deaminase, Fh CTSL1 inh, NALP1 yeast inh, APOBEC3G inh)
CC(C)(C)c1ccc(C(=O)Nc2cc(Cl)ccc2-c2nn[nH]n2)cc1	none (no result: A3A deaminase, Fh CTSL1 inh, NALP1 yeast inh, APOBEC3G inh)
O=C(COC(=O)c1ccc(Sc2ncn[nH]2)c([N+](=O)[O-])c1)Nc1ccc(Cl)cc1	none (no result: A3A deaminase, Fh CTSL1 inh, NALP1 yeast inh, APOBEC3G inh)
COc1ccc(NC(=O)Cn2c(=O)sc3ccccc32)c(OC)c1	Fh CTSL1 inh 21, NALP1 yeast inh 39
CC(=O)N1c2ccccc2C2(O)N=C(C)SC12 (stereo not given)	APOBEC3G inh 45.7 (no result: HGIII-sPLA2 inh)
CCCCN(C(=S)Nc1ccccc1)C1CCS(=O)(=O)C1 (stereo not given)	Fh CTSL1 inh 18
CCC(=O)N(CCC(c1ccco1)C(C)C)Cc1ccccc1 (stereo not given)	Fh CTSL1 inh 30
O=C(NN=c1c(=O)c2ccccc2c1=O)c1ccccc1	Fh CTSL1 inh 61
Cc1cccc(N2C(=O)CC(Sc3ncn[nH]3)C2=O)c1 (stereo not given)	NALP1 yeast inh 38
O=c1oc2ccccc2nc1/C=C(\O)c1ccccc1	none (no result: NALP1 yeast inh)
Cn1c(=O)c2cc(NCc3ccccc3)nnc2n(C)c1=O	Fh CTSL1 inh 57
O=C(c1ccccc1)c1coc2c1C(=O)c1ccccc1C2=O	Fh CTSL1 inh 20
O=C(COCc1ccccc1)N1CC[C@H]2[C@H](CCCN2Cc2cc(F)cc(F)c2)C1	none (no result: A3A deaminase, Fh CTSL1 inh, NALP1 yeast inh, APOBEC3G inh)
Cc1nn(-c2ccccc2)c2sc(C(=O)NC3CCCCCCC3)cc12	none (no result: A3A deaminase, Fh CTSL1 inh, NALP1 yeast inh, APOBEC3G inh)
Cc1c(Br)cccc1NC(=O)c1sccc1-n1cccc1	NALP1 yeast inh 44 (no result: Fh CTSL1 inh)
CCOc1ccc(C(=O)c2ccncc2)cc1	none
CN(C)c1ccc(N2C(=O)CC(Sc3ccccc3C(=O)O)C2=O)cc1 (stereo not given)	NALP1 yeast inh 52.2
CCOc1ccc(-n2c(SCC(=O)Nc3ccccc3-c3ccccc3)nnc2-c2cccs2)cc1	none (no result: A3A deaminase, Fh CTSL1 inh, NALP1 yeast inh, APOBEC3G inh)
Cc1ccccc1Nc1cc2ccccc2c(=O)[nH]1	Fh CTSL1 inh 82.6 (no result: HGIII-sPLA2 inh)
COc1cc(/C(C)=N/NC(=S)NC(C)C)cc(OC)c1OC	none
N=C1CCC(=N)c2c1c(O)c1ccccc1c2O	Fh CTSL1 inh 18.6 (no result: HGIII-sPLA2 inh)
O=C(COC(=O)CNC(=O)C1CCCCC1)Nc1ccccc1	none (no result: Fh CTSL1 inh, NALP1 yeast inh)
N=c1c2c(-c3ccccc3)c(-c3ccccc3)n(Cc3ccccc3)c2ncn1CCCn1ccnc1	NALP1 yeast inh 30
C=CCOn1c(=O)c(-c2cc3ccccc3o2)[n+]([O-])c2ccccc21	NALP1 yeast inh 28.3
Cc1cc(C)c(S(=O)(=O)c2cccc(C)c2C)c(=O)[nH]1	NALP1 yeast inh 33
COC(=O)C1CN(Cc2cn(Cc3ccc(OC)cc3)nn2)CCS(=O)(=O)N1Cc1ccc(F)cc1 (stereo not given)	none (no result: A3A deaminase, Fh CTSL1 inh, NALP1 yeast inh, APOBEC3G inh)
O=C(Cn1ncc2c([nH]c3ccccc32)c1=O)NCC1CCN(Cc2ccc(F)cc2)CC1	NALP1 yeast inh 28.7
CCCCCc1ccc(NC(=O)O[C@@H]2CC[C@@]34CCCN3C(=O)CCC[C@H]4C2)cc1	none (no result: A3A deaminase, Fh CTSL1 inh, NALP1 yeast inh, APOBEC3G inh)
COC(=O)C1CN(Cc2cn(CCOC(C)=O)nn2)CCS(=O)(=O)N1Cc1ccc(Cl)cc1 (stereo not given)	none (no result: A3A deaminase, Fh CTSL1 inh, NALP1 yeast inh, APOBEC3G inh)
COc1ccc(S(=O)(=O)NCCOc2ccccc2)cc1C	NALP1 yeast inh 50
COc1ccc(N2CCN(CCNS(=O)(=O)c3cccs3)CC2)cc1	none (no result: A3A deaminase, Fh CTSL1 inh, NALP1 yeast inh, APOBEC3G inh)
CCOC(=O)[C@]12CCCCC/C=C\1N(CCc1ccc(Cl)cc1)C(=O)[C@H]2CC(=O)N1CCN(C(=O)c2ccco2)CC1	none (no result: A3A deaminase, Fh CTSL1 inh, NALP1 yeast inh, APOBEC3G inh)
C#CCN1CC(N(C)CCOC(=O)c2cccs2)CS1(=O)=O (stereo not given)	none (no result: A3A deaminase, Fh CTSL1 inh, NALP1 yeast inh, APOBEC3G inh)
CCCCN(CCCC)CCn1cnc2c([nH]c3ccc(OC)cc32)c1=O	Fh CTSL1 inh 107
COCCCNC(=O)C1CCN(S(=O)(=O)c2ccc3[nH]c(=O)oc3c2)CC1	none (no result: A3A deaminase, Fh CTSL1 inh, NALP1 yeast inh, APOBEC3G inh)
COc1ccc(C(=O)/C=C(\Nc2ccc(Br)c(C)c2)c2ccc(OC)cc2OC)c(OC)c1	none (no result: A3A deaminase, Fh CTSL1 inh, NALP1 yeast inh, APOBEC3G inh)
Cc1nnsc1C(=O)NNS(=O)(=O)c1cc(C(F)(F)F)cc(C(F)(F)F)c1	none
Cc1cccc(Cn2cc(CN3CC(N(C)CCCOC(=O)c4cc(C)cc(C)c4)CS3(=O)=O)nn2)c1 (stereo not given)	none (no result: A3A deaminase, Fh CTSL1 inh, NALP1 yeast inh, APOBEC3G inh)
OC(CNCCC1C=Nc2ccccc21)Cn1c2ccc(Cl)cc2c2cc(Cl)ccc21 (stereo not given)	NALP1 yeast inh 101 (no result: A3A deaminase, APOBEC3G inh)
O=C1c2ccccc2C(=O)N1CC(O)COCc1ccccc1 (stereo not given)	none
COc1ccc(NC(=O)N2CCCC(CCC(=O)N(C)CCc3ccccn3)C2)cc1 (stereo not given)	Fh CTSL1 inh 70
Cc1ccc(-n2c(SCC(=O)Nc3ccc(S(=O)(=O)Nc4cc(C)nc(C)n4)cc3)nnc2-c2ccc(C(C)(C)C)cc2)cc1	none (no result: A3A deaminase, Fh CTSL1 inh, NALP1 yeast inh, APOBEC3G inh)
CCC[C@H]1[C@@H](OC(=O)NCCc2c[nH]c3ccccc23)CC[C@@]23CCCN2C(=O)CCC[C@@H]13	none (no result: A3A deaminase, Fh CTSL1 inh, NALP1 yeast inh, APOBEC3G inh)
